The full ranking holds about 110,000 compounds; the median of “z-score” is about -0.1, and the highest 2% start at about 2. This is one part of a sample in which the highest values are shown more often than they occur. Activity calls are given as the source filed them.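 Rule for the calls: active = z-score in the third read window above 3 or below -3; inactive = the rest.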

Sequence of Metabotropic glutamate receptor 8 (Rattus norvegicus) (P70579 whole entry, looked up): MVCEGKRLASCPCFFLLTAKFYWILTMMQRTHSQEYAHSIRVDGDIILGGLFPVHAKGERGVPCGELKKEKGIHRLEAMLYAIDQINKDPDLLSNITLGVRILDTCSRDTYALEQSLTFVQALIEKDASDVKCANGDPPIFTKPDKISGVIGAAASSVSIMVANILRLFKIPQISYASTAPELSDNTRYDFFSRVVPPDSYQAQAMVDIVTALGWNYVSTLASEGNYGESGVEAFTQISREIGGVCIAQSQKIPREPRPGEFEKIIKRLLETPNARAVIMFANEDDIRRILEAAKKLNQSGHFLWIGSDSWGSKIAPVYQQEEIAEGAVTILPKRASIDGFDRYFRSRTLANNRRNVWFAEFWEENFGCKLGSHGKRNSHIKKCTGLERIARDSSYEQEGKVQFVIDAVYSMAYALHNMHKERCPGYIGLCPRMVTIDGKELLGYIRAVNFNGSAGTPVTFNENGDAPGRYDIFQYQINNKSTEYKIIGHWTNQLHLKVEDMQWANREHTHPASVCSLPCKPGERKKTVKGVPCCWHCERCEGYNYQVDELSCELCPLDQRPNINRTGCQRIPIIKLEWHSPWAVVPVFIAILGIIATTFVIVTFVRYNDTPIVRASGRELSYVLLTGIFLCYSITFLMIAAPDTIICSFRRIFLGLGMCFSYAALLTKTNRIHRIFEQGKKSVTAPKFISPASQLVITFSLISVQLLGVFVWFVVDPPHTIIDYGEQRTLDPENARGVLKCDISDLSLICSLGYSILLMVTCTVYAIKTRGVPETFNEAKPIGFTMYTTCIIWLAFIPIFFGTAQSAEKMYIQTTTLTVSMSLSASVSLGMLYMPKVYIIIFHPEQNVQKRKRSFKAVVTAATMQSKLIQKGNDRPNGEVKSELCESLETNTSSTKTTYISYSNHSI

This assay addresses Metabotropic glutamate receptor 8 (Rattus norvegicus) (UniProt P70579). Briefly: rat mGluR8 modulators via GIRK flux, primary screen, cell-based, thallium flux, HTS (AID 488969). Conditions: HEK293 rat mGluR8, GIRK (G protein-gated inwardly rectifying potassium channel) thallium flux, FluoZin2; at 10 µM; stronger effect = higher value; submaximal glutamate (EC20) added with thallium.
For `CC(C)CNC(=S)NNC(=O)c1csc2c1CCC(C)C2` (stereo not given), the z-score is -1.59.
Next, `CCOC(=O)c1c(-c2ccccc2)nnn1-c1nc(OC)nc(N2CCOCC2)n1`: -0.476; `Cc1ccc(Cl)cc1N1CCN(C(=O)CSc2nnc3n2C(C)(C)Cc2ccccc2-3)CC1`: 1.18.
For `Cc1nc(C)c(C(=O)Nc2cccc(Cl)c2)o1`, the z-score was 0.108.
`COc1ccc(CNC(=O)CN(C(=O)c2ccc(CN3CCOCC3)o2)C2CCCC2)cc1` displayed a z-score of -0.1.
Compound `Cc1ccc(C(=O)N/C(=C/c2cccc([N+](=O)[O-])c2)C(=O)NC(C)C)cc1` yielded a z-score of -0.0623.
In turn, `COC(=O)c1c(C)[nH]c(C(=O)CSc2ncnc3sc(-c4ccccc4)cc23)c1C` came in with a z-score of 1.11.
Compound `COc1ccc2c(c1)NC(=O)CC(c1ccccc1)=N2` displayed a z-score of -0.0551.
In the case of `O=C(NCC1CCCO1)C1CCN(S(=O)(=O)c2cccc3nonc23)CC1` (stereo not given), the z-score is 0.153.
For `Cc1cccc(Nc2nc(N)c([N+](=O)[O-])c(N3CCCC(C)C3)n2)c1` (stereo not given), the z-score was -0.0648.
Next, `CN(C)CC1CCCCC1C1(O)c2ccccc2CSc2sccc21` (stereo not given): 1.47; `COc1ccccc1C(=O)NNC(=O)c1ccc(F)cc1`: 0.0416.
As to `COc1ccc(-c2nnc(SCC(=O)Oc3ccc(C)cc3)o2)cc1`, the z-score is -0.915.
Next, `O=C(NC(=S)N(Cc1ccccc1)Cc1ccccc1)C1CCCCC1`: 0.526; `CCOC(=O)c1c(-c2ccccc2)csc1NC(=S)N(CC)CC`: 0.121; `Cn1nnc(NC(=O)c2ccco2)n1`: 0.813.
On to `COc1ccccc1NC(=S)N/N=C/c1cccc(C)c1`, for which the z-score was 0.651.
Turning to `Cn1c(-c2sc3ccccc3c2Cl)n[nH]c1=S`, the z-score is 13.3 (active).
Next, `Nc1ncnc(Nc2ccc(F)cc2)n1`: 0.0495; `Cc1ccc(-n2c(SCC(N)=O)nnc2-c2ccccn2)cc1`: 2.09; `CC1CCCC(NC(=S)NC(=O)c2cncc(Br)c2)C1C` (stereo not given): 6.76 (active).
Consider `Fc1ccc(CCNC(=S)Nc2ccc(F)cc2)cc1`, for which the z-score was found to be 0.103.
In the case of `Cc1sc2nc(C)n(/N=C/c3ccc(O)cc3)c(=O)c2c1C`, the z-score was -0.305.
In the case of `Cc1ccccc1C(=O)NNC(=S)NC(=O)COc1ccccc1`, the z-score is 4.25 (active).
`CCCNC1=C(N(C(C)=O)c2cccc(F)c2)C(=O)c2ccccc2C1=O` had a z-score of -1.55.
Consider `CN(C(=O)COC(=O)C1CCN(S(=O)(=O)c2cccs2)CC1)C1CCS(=O)(=O)C1` (stereo not given), for which the z-score is 0.776.
As for `CCOC(=O)NC(Nc1ccc(S(N)(=O)=O)cc1)(C(=O)OCC)C(F)(F)F` (stereo not given), the z-score was found to be 0.00287.
Regarding `CCCn1c(SCC(=O)c2ccc(OC)c(OC)c2)nc2c1c(=O)n(C)c(=O)n2C`, the z-score is -0.237.
To `CCOC(=O)c1cnn2c(C)cc(-c3ccccc3)nc12` belongs 2.74; to `COc1cccc(-c2cc(C(=O)Nc3cnn(Cc4ccccc4C)c3)no2)c1`, 0.0739.
Compound `C=CCSC1=N/C(=C\c2ccsc2)C(=O)S1` came in with a z-score of -0.538.
Consider `O=C(NC(=S)Nc1ccc2c(c1)OCCO2)c1ccccc1`, for which the z-score was found to be 2.12.
For the compound `Cc1cc(C(F)(F)F)nn1Cc1n[nH]c(=S)n1-c1cccc(Cl)c1`, the z-score is -0.0907.
`C=CCNC(=O)c1onc(CSc2ccccc2F)c1C(=O)O` gave a z-score of -0.015.
Take `O=C(Cn1nc(Cc2cccnc2)c2ccccc2c1=O)N1CCN(C(=O)c2ccco2)CC1`: the z-score is -0.426.
As for `Cc1ccc(S(=O)(=O)NCCCNS(C)(=O)=O)cc1`, the z-score was 0.0948.
The compound `Nn1c(SCc2cccc3ccccc23)nnc1-c1ccco1` displayed a z-score of 0.217.
With `COCCNC(=O)CN1C(=O)CSc2ncccc21`, the z-score is 3.57 (active).
`COc1nc(C#N)c(N2CCOCC2)o1` came in with a z-score of -0.118.
On to `O=C(Oc1c(Cl)cc(Cl)c2cccnc12)c1cccc([N+](=O)[O-])c1`, for which the z-score was 9.18 (active).
As for `Cc1nn(-c2ccccc2)c(Cl)c1/C=N/NC(=O)C1COc2ccccc2O1` (stereo not given), the z-score turned out to be -0.169.
Next, `CN(/N=C/c1ccc(O)cc1O)c1nc(-c2ccccc2)cc(-c2ccccc2)n1`: 0.141.
In the case of `COc1cc(-c2nnc(-c3cccs3)o2)cc(OC)c1OC`, the z-score amounted to 2.27.
Take `COc1cc(NC(=O)C2CCCCC2)c2ncccc2c1`: the z-score worked out at -0.248.
`COc1ccc(S(=O)(=O)N(C)CC(=O)Nc2ccc(C(F)(F)F)cc2)cc1Cl` came in with a z-score of 1.57.
For the compound `N#Cc1ccc(N2CCc3ccccc3C2)c([N+](=O)[O-])c1`, the z-score was 0.175.
For the compound `COCc1nnc(NC(=O)CCSc2ccccc2)s1`, the z-score is -0.0854.
`Cc1cccc(N2C(=S)N=C(Nc3c(C)cccc3C)C23CCOC(C)(C)C3)c1` (stereo not given): the z-score is -0.179.
As to `CCN(CC)CCCN1C(=O)c2oc3ccccc3c(=O)c2C1c1cccnc1` (stereo not given), the z-score came to 0.402.
To `COCCOC(=O)C1=C(C)NC2=C(C(=O)CC(C)(C)C2)C1c1ccc2c(c1)OCO2` (stereo not given) belongs -0.115.
`COc1ccc(CNC(=O)C2CCN(c3nccs3)CC2)cc1`: the z-score was -0.318.
Consider `COc1cc(CN2CCCC(C)C2)cc([N+](=O)[O-])c1O` (stereo not given), for which the z-score was -0.494.
The compound `COc1ccc(C(=O)N/C(=C\c2cccc3ccccc23)C(=O)NCCc2c[nH]c3ccccc23)cc1OC` had a z-score of -1.59.
Next, `CCOCC(=O)Nc1cc([N+](=O)[O-])ccc1C`: -0.688; `CCCCCCn1c2c(c(=N)c3c1CCC3)CCC2`: 1.81; `O=C(N/N=C\c1ccc(Sc2ccccn2)o1)c1cccc(Br)c1`: 1.77.
`CCCCn1nnc(NC(=O)COc2cc(C)ccc2C(C)C)n1`: the z-score stood at 1.04.
As to `CC(C)(C)c1ccc(C(=O)NCC(=O)OCC(=O)Nc2ccc3c(c2)OCCO3)cc1`, the z-score is 0.131.
`O=C(CN(Cc1ccc(F)cc1)C(=O)c1ccco1)NCc1ccc(F)cc1`: the z-score was -1.36.
Next, `NC(=O)c1oc2ccccc2c1NC(=O)c1nc2ccccc2s1`: -0.927; `CC1(C)Cc2nc3sc4c(SCC(=O)NCc5ccccc5)ncnc4c3cc2CO1`: 2.31; `CC(C)n1c(N2CCN(CC(=O)NCc3cccs3)CC2)nc2ccccc21`: -0.0505.
In turn, `S=c1[nH]cc(-c2ccc(Cl)cc2)n1-c1ccccc1` showed a z-score of 1.94.
The compound `Cc1cccc(N2CSC3=C(C#N)C(c4ccc(C)o4)CC(=O)N3C2)c1` (stereo not given) had a z-score of -0.375.
Turning to `O=[N+]([O-])c1ccc(/C=N/NC(=S)Nc2ccccc2C(F)(F)F)o1`, the z-score is 1.06.
For `O=C(O)C1CC(=O)n2c(nc3ccccc32)S1` (stereo not given), the z-score is 0.555.
Next, `COCCCNS(=O)(=O)c1ccc(OC)c(Cl)c1Cl`: 0.284; `CC(=O)N1c2ccccc2Oc2cc3ccccc3cc21`: -0.261.
In the case of `Cc1ccccc1CSCC(=O)c1c(N)n(C)c(=O)n(C)c1=O`, the z-score came out at -0.253.
`O=S(=O)(Nc1cccc2nsnc12)c1ccccc1` gave a z-score of 0.265.
Next, `Cc1nn(C(C)C(=O)NCc2ccccc2)c(C)c1[N+](=O)[O-]` (stereo not given): 0.375; `CCn1c(Cc2ccccc2)nnc1SCC(=O)Nc1ccc(N2CCOCC2)c(Cl)c1`: -0.645.
Next, `CCOc1ccc(N=CC2=C(O)CC(C)(C)CC2=O)cc1`: 0.649; `CCOC(=O)c1cc2c(nc1N)CC(C)(C)OC2`: -0.353.
As for `CCCCN(CCCC)C(=S)N/N=C/c1c(C)[nH]n(-c2ccccc2)c1=O`, the z-score is 10.4 (active).
`O=C(Nc1ccccc1N1CCCCC1)c1ccco1`: the z-score was -0.657.
As for `COc1cccc(CNCCc2c[nH]c3ccccc23)c1OCc1ccccc1`, the z-score was 1.32.
To `CC(O)c1nc2ccccc2n1C1CCCCC1` (stereo not given) belongs 6.36 (active); to `Cc1cc(NC(=O)/C=C/c2ccccc2Cl)n(-c2nc3ccccc3[nH]2)n1`, 0.0437; to `CCCCCCOC(=O)C(C#N)c1nc2ccccc2nc1N1CCN(C)CC1` (stereo not given), 2.73.
Regarding `CCOc1ccc(NC(=O)CCC(=O)N/N=C/c2ccc([N+](=O)[O-])s2)cc1`, the z-score is 2.1.
Consider `CCOCCCNC(=O)c1ccc(CS(=O)(=O)Cc2cccc(C)c2)o1`, for which the z-score was 0.789.
Compound `Cc1ccc(OCC(=O)NC(=S)Nc2cccc(C)n2)cc1` registered a z-score of 1.99.
As to `COc1ccc(C(=O)N(Cc2ccccc2)Cc2cc3cc4c(cc3[nH]c2=O)OCCO4)cc1`, the z-score was 0.201.
In turn, `CCC(=O)N/C(=N\OCc1ccc(F)cc1)c1nonc1NC(=O)CC` had a z-score of -0.064.
With `Cc1ccc2nc3sc(C(=O)NCc4ccco4)c(N)c3cc2c1`, the z-score is -0.222.
On to `CCOCCCNC(=O)CN1C(=O)CSc2cc(S(=O)(=O)N3CCCCCC3)ccc21`, for which the z-score is -0.263.
Take `COc1cccc2c1OC[C@@H](CO)[C@H]2N(C)C(=O)Nc1ccc(Cl)cc1Cl`: the z-score is 0.0803.
`Cc1ccc(NC(=O)c2ccc(OC(=O)COc3ccc(Cl)cc3C)cc2)cc1`: the z-score worked out at -0.069.
For the compound `Cc1ccc(NC(=O)CSc2nnc(CCCCCNC(=O)OC(C)(C)C)o2)c(C)c1`, the z-score is 0.493.
For `CCn1cc(C(=O)Nc2nnc(C)s2)c(=O)c2cc(F)c(N3CCN(C(=O)c4ccco4)CC3)cc21`, the z-score is -0.178.
Turning to `Cc1ccc(-c2nnc(Nc3ccccc3)o2)cc1`, the z-score is 1.1.
Take `Cc1ccc([N+](=O)[O-])cc1N/C=C/C(=O)c1ccco1`: the z-score was -0.039.
Consider `COc1ccc(CCNC(=O)CSc2nnc(CNC(=O)c3ccco3)o2)cc1OC`, for which the z-score was 0.382.
To `Cc1cc(C)c2c(=O)n(CC(=O)N3CCC(N4CCCCC4)CC3)sc2n1` belongs -0.421; to `Cc1ccccc1C(=O)NNC(=S)NC(=O)c1ccccc1`, 3.78 (active).
As to `CC12CN(Cc3ccccc3)CC(C)(CN(Cc3ccccc3)C1)C2=NO`, the z-score was found to be 2.4.
To `O=c1[nH]c2cccnc2n1Cc1ccco1` belongs 0.26.
Consider `CC(NS(=O)(=O)c1ccc(Cl)cc1)C(=O)NCc1ccco1` (stereo not given), for which the z-score stood at 0.0263.
The compound `COC(=O)c1ccc(NC(=S)NC2CCCCC2)cc1` showed a z-score of 0.1.
`CC(=C1C(=O)c2ccccc2C1=O)N1CCN(Cc2ccccc2)CC1`: the z-score was -0.06.
Next, `N#Cc1c(-c2ccncc2)c2c([nH]c1=S)CCCC2`: -0.164; `CCC(C)c1ccccc1NC(=O)COC(=O)c1ccc2c(c1)S(=O)(=O)c1ccccc1C2=O` (stereo not given): 2.17.
`Nc1nc(Nc2ccccc2)nc(NCc2ccco2)c1[N+](=O)[O-]`: the z-score is 4.24 (active).
Next, `Nc1nc(-c2cccnc2)nn1C(=O)c1ccco1`: 0.31; `COCCN(CCOC)C(=O)CCn1c(=O)oc2ccccc21`: 0.976; `CC(C)Oc1cccc(C(=O)NC(=S)Nc2ccc3c4c(cccc24)CC3)c1`: 1.24.
As for `Cc1ccc(-c2cc(-c3cccs3)[nH]n2)c(O)c1`, the z-score amounted to 2.77.
Take `CCCCN(C)C1=Nc2cccc3cccc1c23`: the z-score was 3.17 (active).
For `Cc1ccc(-c2cn(-c3ccccc3)c(SCC(N)=O)n2)cc1C`, the z-score came to -1.06.
Consider `Cc1cc(C)c2[nH]c(=O)c(=O)[nH]c2c1`, for which the z-score is -0.178.
On to `CC1CN(C(=S)NC(=O)c2ccc([N+](=O)[O-])cc2)CC(C)O1` (stereo not given), for which the z-score was 0.605.
For `COc1ccc(OC)c(-c2c[n+](=O)c3c(n2[O-])CCCC3)c1`, the z-score came to 0.0184.
Turning to `O=C(Nc1cc(C(F)(F)F)ccc1F)C1CCC1`, the z-score was 0.411.
Next, `CCCC(=O)NC(c1cccs1)c1cc([N+](=O)[O-])c2cccnc2c1O` (stereo not given): 2.37.

The values are drawn from PubChem BioAssay AID488969 (Vanderbilt High Throughput Screening Facility, 2010).
